Among all 310,000 compounds or so, about 14,000 (4.5%) showed an effect of 50% or more. The effect is printed as a negative number. Only a selection was taken, and strong results are over-represented in it overall.
The compounds below were run against human ether-à-go-go-related gene (hERG) potassium channel (human, UniProt Q12809) (assay: primary screen, population patch clamp on CHO cells stably expressing hERG; higher = less effect of the substance).
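Further: peak tail current of the secondary pulse compared with the same well before compound.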

Sequence of human ether-à-go-go-related gene (hERG) potassium channel (Q12809 whole entry, looked up): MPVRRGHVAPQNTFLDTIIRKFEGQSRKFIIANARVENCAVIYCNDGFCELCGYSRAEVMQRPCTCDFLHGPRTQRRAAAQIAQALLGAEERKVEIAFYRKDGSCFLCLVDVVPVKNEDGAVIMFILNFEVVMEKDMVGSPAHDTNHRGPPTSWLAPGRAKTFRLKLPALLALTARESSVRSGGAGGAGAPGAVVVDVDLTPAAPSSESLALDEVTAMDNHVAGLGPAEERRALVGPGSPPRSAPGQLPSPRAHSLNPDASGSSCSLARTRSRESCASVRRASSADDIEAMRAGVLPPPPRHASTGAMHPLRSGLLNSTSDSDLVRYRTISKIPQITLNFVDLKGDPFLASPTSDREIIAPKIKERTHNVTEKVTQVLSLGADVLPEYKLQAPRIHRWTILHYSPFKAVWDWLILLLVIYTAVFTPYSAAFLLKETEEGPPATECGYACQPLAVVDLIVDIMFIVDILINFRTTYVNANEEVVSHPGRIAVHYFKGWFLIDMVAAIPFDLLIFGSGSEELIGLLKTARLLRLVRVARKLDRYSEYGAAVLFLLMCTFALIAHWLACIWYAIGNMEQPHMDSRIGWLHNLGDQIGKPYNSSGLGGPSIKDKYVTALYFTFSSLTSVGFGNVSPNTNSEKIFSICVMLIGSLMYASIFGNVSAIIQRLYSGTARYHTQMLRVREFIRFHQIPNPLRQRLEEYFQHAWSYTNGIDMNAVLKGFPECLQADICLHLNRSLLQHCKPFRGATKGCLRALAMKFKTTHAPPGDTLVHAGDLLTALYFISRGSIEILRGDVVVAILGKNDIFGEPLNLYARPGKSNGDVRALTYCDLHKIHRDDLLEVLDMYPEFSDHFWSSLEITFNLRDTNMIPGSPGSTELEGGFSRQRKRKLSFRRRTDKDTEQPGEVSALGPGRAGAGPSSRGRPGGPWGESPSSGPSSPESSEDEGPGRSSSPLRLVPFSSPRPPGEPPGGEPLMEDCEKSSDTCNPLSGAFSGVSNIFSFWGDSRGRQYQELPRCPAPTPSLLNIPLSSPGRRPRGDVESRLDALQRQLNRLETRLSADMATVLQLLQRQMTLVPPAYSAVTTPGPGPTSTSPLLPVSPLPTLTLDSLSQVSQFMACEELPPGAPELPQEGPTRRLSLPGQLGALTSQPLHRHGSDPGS

Compound | hERG current change (%, negative = inhibition) at 10uM [%]
COc1ccc(CC(=O)NCCS(=O)(=O)N2CCN(c3ccccc3OC)CC2)cc1 | -17.1
Cc1ccc(C(=O)c2c3ccc([N+](=O)[O-])cc3[n+]([O-])n2CCC(N)=O)cc1 | -32.6
CCOC(=O)COn1c(-n2nc(C)cc2C)nc2ccccc2c1=O | 0.487
O=C(Cn1nc(-c2ccccc2F)ccc1=O)NCc1ccc2c(c1)OCO2 | -36.9
N#Cc1ccccc1NC(=O)c1ccccc1OCC(=O)Nc1ccc2c(c1)oc1ccccc12 | 16.2
CC1CN(CCOc2ccc([N+](=O)[O-])cc2)CC(C)O1.O=C(O)C(=O)O (stereo not shown) | -46.2
CC(Cl)C(=O)Nc1cc(C(F)(F)F)ccc1N1CCOCC1 (stereo not shown) | 2.38
CCN(CC)/C(N)=N/c1nc(C)cc(C)n1 | 7.16
Cc1cccc(OCC(=O)N2CCC3(CC2)CC(=O)c2ccccc2O3)c1 | -54.7
CN(C)S(=O)(=O)c1cccc(-c2cn3cc(Cl)ccc3n2)c1 | 7.03
CN(Cc1ccc(F)cc1)C(=O)c1cc(COc2ccc(F)cc2F)on1 | 1.65
CC(=O)N1CCN(S(=O)(=O)c2cccc(C(=O)Nc3nccs3)c2)CC1 | 3.42
Cc1cc(NC(=O)CSc2nnc(-c3ccncc3)n2C)n(-c2ccccc2)n1 | -21.9
COc1cc(/C=C2\SC(=O)NC2=O)ccc1Oc1cnccn1 | 2.14
O=C(COC(=O)[C@@H]1CCCN1S(=O)(=O)c1ccc(Cl)cc1)NC1CCS(=O)(=O)C1 (stereo partly shown) | -14.7
Cc1ccc(C)c(NC(=O)c2cc(S(=O)(=O)N3CCCCC3)ccc2N2CCOCC2)c1 | -62.7
COc1ccc(CC(=O)Oc2ccc(C)cc2Br)cc1OC | 3.25
CCOc1ccc2nc(N3CCCC(C(=O)NCC4CCCO4)C3)sc2c1 (stereo not shown) | -19.1
CCOCCCn1c(=NC(C)=O)c(C#N)cc2c(=O)n3cccc(C)c3nc21 | -41.8
Nc1nc(-c2ccccc2)c(-c2ccccc2)s1 | -2.18
O=C(CN1CCN(Cc2ccccc2)CC1)Nc1nc2ccccc2s1 | -68.2
CCOC(=O)c1sc(=S)n(C)c1NC(=O)c1cccc(Br)c1 | 5.67

Compound | hERG current change (%, negative = inhibition) at 10uM [%]
O=C(Nc1cccc(F)c1)c1cccc2c1C(=O)N(C1CCCCC1)C2 | 12.2
O=C(Nc1c2c(nn1-c1ccc(Cl)cc1)CS(=O)(=O)C2)C1CC1 | -26.8
COc1cccc2c1Oc1ncccc1N(C(=O)CCC(=O)NCc1cccc(C)c1)C2 | -23.5
CSc1ccccc1NC(=O)CN(C)S(=O)(=O)c1ccc(F)cc1 | -35.2
O=C(C1CCC1)N1CCN(S(=O)(=O)c2ccc([N+](=O)[O-])cc2)CC1 | -62.6
Cc1ccc(C)c(N2CCN(S(=O)(=O)c3csc(C(N)=O)c3)CC2)c1 | -8.27
O=C(Cn1ccc([N+](=O)[O-])n1)N1CCc2ccccc21 | -2.32
Cc1ccc(NC2c3ccccc3C(=O)N2CCN2CCOCC2)cc1 (stereo not shown) | -12.9
Cc1cc(NC(=O)CCC(=O)N(Cc2ccccc2)C(C(=O)NC2CCCC2)c2ccco2)no1 (stereo not shown) | -21.8
CN1CCN(C(=O)C2=C[C@H](C3CCCCC3)C[C@H](OCc3ccc(CO)cc3)O2)CC1 | -61.7
CCc1nc(CN2CCN(Cc3ccc(F)c(F)c3)C(CCO)C2)c(C)[nH]1 (stereo not shown) | 14.2
COc1ccc(CCNC(=O)COC(=O)Cc2ccc(OC)cc2)cc1 | 9.48
O=C(NCCN1CCN(c2ccccc2)CC1)C1(S(=O)(=O)c2ccc(Cl)cc2)CC1 | -50.2
CCOc1ccc2[nH]c3c(N4CCN(C(=O)c5ccco5)CC4)ncnc3c2c1 | -58.4
C=CCN1C(=O)C(Cc2ccccc2)SC1=Nc1ccc(C(=O)O)cc1 (stereo not shown) | -3.37
O=C(Nc1ccccc1Oc1cccnc1)C1CCCN(Cc2ccccc2O)C1 (stereo not shown) | -57.2
CCN1CCc2c(C#N)c(N3CCCCC3)nc(NCc3ccccc3)c2C1 | -39.8
C/C(=N\N1CCN(Cc2ccc(Cl)cc2)CC1)c1ccc(F)cc1 | -51.6
O=C(O)C1Sc2[nH]c(=O)sc2C2c3cc(Cl)ccc3OC(=O)C12 (stereo not shown) | 14.5
CC1CCN(CCC(=O)Nc2ccc(Cl)cc2)CC1.Cl | -56.9
CCCSc1cc(N2CCN(C)CC2)nc(-c2ccc(OC)cc2)n1.Cl | -29.2
